Each structure is given as a SMILES string. A number with no mark means an inactive call. The source made the active and inactive calls.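 Rule for the calls: active = inhibition above 50% of the enzyme in parasite cell lysate; inactive = the rest.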

This experiment can be described thus: malaria lysate leucine aminopeptidase inhibition – cell lysate, fluorescence, Plasmodium falciparum lysate, powder samples, late-stage follow-up (AID 492973). The following applies: P. falciparum cell lysate, H-Leu-NHMec fluorescence; at 5 µM; stronger effect = higher value.
In general, inhibition refers to the drop in the measured response relative to a control, in per cent. `CC(C)c1ccc(NC(=O)[C@H]2CCCC[C@H]2C(=O)O)cc1`: the inhibition was 27%.

As for `CCOc1cccc(-c2cc(=O)[nH][nH]2)c1`, the inhibition is 43%.

As to `COC(=O)c1cccc(NC(=O)CSc2nc(C)cc(=O)[nH]2)c1`, the inhibition is 26%.

On to `COc1ccc(C(C)(C)C)cc1NC(=O)[C@H]1CC=CC[C@H]1C(=O)O`, for which the inhibition is 40%.

`CCOc1ccc(NC(=O)Nc2cccs2)cc1`: the inhibition was 48%.

Regarding `COc1cc(NC(=O)CSc2nc3c(C)ccc(C)c3cc2C)c(C(=O)O)cc1OC`, the inhibition is 74% (active).

Regarding `CCc1cc2cc(OC)ccc2nc1SCC(=O)Nc1cc(OC)c(OC)cc1C(=O)O`, the inhibition was 68% (active).

Consider `O=c1cc(-c2ccc(Cl)c(Cl)c2)[nH][nH]1`, for which the inhibition was 13%.

`O=C(CSc1nccc(=O)[nH]1)Nc1ccc(Br)c(Cl)c1`: the inhibition was 43%.

`Cc1ccc(-c2c(C)sc(NC(=O)[C@@H]3C4CCC(O4)[C@@H]3C(=O)O)c2C(=O)OC(C)C)cc1` (stereo not given in full): the inhibition was 23%.

`Cc1ccc(-n2c(C)cc(C(=O)COC(=O)c3ccc[nH]c3=O)c2C)cc1`: the inhibition is 43%.

As to `Cc1ccc(Nc2nnc(SC3CCOC3=O)s2)cc1` (stereo not given), the inhibition was 57% (active).

On to `N#Cc1c(NC(=O)[C@@H]2C3C=CC(C3)[C@@H]2C(=O)O)sc2c1CCCCC2` (stereo not given in full), for which the inhibition is 30%.

On to `S=c1nc(-c2cccc(Cl)c2)[nH][nH]1`, for which the inhibition was 22%.

In the case of `Cc1ccc(-n2c(C)cc(C(=O)COC(=O)c3ccc[nH]c3=O)c2C)cc1C`, the inhibition is 54% (active).

Take `CCCCc1c(O)nc(SCC(=O)Nc2ccc3c(c2)CCC3)[nH]c1=O`: the inhibition was 21%.

`COC(=O)c1c(-c2cc(C)ccc2C)csc1NC(=O)[C@@H]1CC=CC[C@@H]1C(=O)O`: the inhibition is 64% (active).

Consider `COc1ccc(NC(=O)CSC2=NC(=O)CC(C)=N2)cc1`, for which the inhibition is 27%.

With `COc1cc(NC(=O)CSc2nc3ccccc3cc2C)c(C(=O)O)cc1OC`, the inhibition was 67% (active).

Take `COC(=O)c1c(-c2ccco2)csc1NC(=O)[C@H]1CC=CC[C@H]1C(=O)O`: the inhibition was 51% (active).

`O=C(CSc1nnc(Nc2ccccc2)s1)NN1C(=O)NC2(CCCCC2)C1=O`: the inhibition is 57% (active).

As for `COc1cc(NC(=O)CSc2nnc3c(C)cc4cc(C)cc(C)c4n23)c(C(=O)O)cc1OC`, the inhibition was 55% (active).

For `CCOC(=O)c1c(NC(=O)[C@@H]2C3CCC(O3)[C@@H]2C(=O)O)sc(C)c1-c1ccc(C)cc1` (stereo not given in full), the inhibition is 29%.

In the case of `COc1ccc2nc(SCC(=O)Nc3cc(OC)c(OC)cc3C(=O)O)c(C)cc2c1`, the inhibition is 66% (active).

Regarding `CCc1ccc(Nc2nnc(SC3CCOC3=O)s2)cc1` (stereo not given), the inhibition is 43%.

The values above are taken from PubChem BioAssay AID492973 (The Scripps Research Institute Molecular Screening Center, 2010).
